Results taken from PubChem BioAssay (EPA / NIEHS).
The source holds several records for some structures; these can differ, active in one and inactive in another. Active and inactive are the calls of the source. Rule for the calls: active = hit-call score of the fitted dose curve at least 0.9, where 1 is the maximum; inactive = score below 0.9.

Legend:
[1] = BSK_3C_Vis: BioMAP Diversity Plus: 3C Assay for Morphology Visualization (AID 2283025); conditions: primary human endothelial cells (HUVEC);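 note: fitted both ways so gain or loss versus DMSO counts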;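 for AC50: light microscopy image of cell morphology used as background control; cells imaged 24 h after dosing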
Summary of the method: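 Endothelial cells from human umbilical vein were treated with test chemicals for 24 h and inspected by light microscopy for changes in cell conformation.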

[2] = BSK_4H_SRB: Viability Assessment in the BioMAP Diversity Plus: 4H Assay (AID 2283027); conditions: primary human endothelial cells (HUVEC);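 note: cells exposed to compound for 24 h before staining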
Summary of the method: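 Human umbilical vein endothelial cells were dosed with chemical and, after 24 h, fixed with 10% TCA, stained with 0.1% sulforhodamine B, and read at 560 nm to give total protein as a cytotoxicity measure. Bidirectional fitting relative to DMSO control.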

[3] = BSK_BE3C_SRB: Viability Assessment in the BioMAP Diversity Plus: BE3C Assay (AID 2283028); conditions: primary human bronchial epithelial cells
Summary of the method: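 Overt cytotoxicity was assessed as total protein in confluent human primary bronchial epithelial cultures 24 h after chemical addition, using 0.1% sulforhodamine B staining read at 560 nm.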

[4] = read-out: Thrombomodulin, THBD (gene 7056); test: BSK_3C_Thrombomodulin: BioMAP Diversity Plus: 3C Assay for Thrombomodulin Biomarker Activity (AID 2283029); conditions: primary human endothelial cells (HUVEC); actives raise or lower the signal
Summary of the method: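 Thrombomodulin ELISA, human primary HUVEC, 24 h post-dose; data fitted in both directions relative to DMSO.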

[5] = read-out: Urokinase-type plasminogen activator receptor (uPAR), PLAUR (gene 5329); test: BSK_4H_uPAR: BioMAP Diversity Plus: 4H Assay for Urokinase-type plasminogen activator receptor (uPAR) Biomarker Activity (AID 2283030); conditions: primary human endothelial cells (HUVEC); actives raise or lower the signal
Summary of the method: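 Chemicals are dosed onto human vascular endothelial primary cells (umbilical vein). After 24 h, uPAR is read by ELISA. Gain or loss of signal is fitted relative to DMSO.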

[6] = read-out: Vascular endothelial growth factor receptor 2 (Homo sapiens) (UniProt P35968); test: BSK_4H_VEGFRII: BioMAP Diversity Plus: 4H Assay for Vascular endothelial growth factor receptor 2 (VEGFR2) Biomarker Activity (AID 2283031); conditions: primary human endothelial cells (HUVEC); actives raise or lower the signal
Summary of the method: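 VEGFRII levels on human vascular endothelial primary cells were determined by ELISA at 24 hours post-dosing, with gain- or loss-of-signal fitted against DMSO controls.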

[7] = read-out: Human Leukocyte Antigen - DR isotype (HLADR), HLA-DRA (gene 3122); test: BSK_BE3C_HLADR: BioMAP Diversity Plus: BE3C Assay for Human Leukocyte Antigen - DR isotype (HLADR) Biomarker Activity (AID 2283032); conditions: primary human bronchial epithelial cells; actives raise or lower the signal
Summary of the method: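 Signal came from an ELISA for HLA-DR in human bronchial epithelial primary cells harvested 24 h after treatment; gain- and loss-of-signal fitting used DMSO controls as reference.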

[8] = read-out: Vascular cell adhesion molecule 1 (VCAM1), VCAM1 (gene 7412); test: BSK_4H_VCAM1: BioMAP Diversity Plus: 4H Assay for Vascular cell adhesion molecule 1 (VCAM1) Biomarker Activity (AID 2283033); conditions: primary human endothelial cells (HUVEC); actives raise or lower the signal;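 note: cell-surface VCAM-1 protein measured by ELISA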
Summary of the method: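 Endpoint derived from bidirectional fitting against DMSO controls of VCAM-1 ELISA signal in umbilical vein endothelial cells sampled at 24 h following treatment.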

[9] = read-out: Interferon-gamma inducible Protein 10 (IP10), CXCL10 (gene 3627); test: BSK_BE3C_IP10: BioMAP Diversity Plus: BE3C Assay for Interferon-gamma inducible Protein 10 (IP10) Biomarker Activity (AID 2283034); conditions: primary human bronchial epithelial cells; actives raise or lower the signal
Summary of the method: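 Using primary human bronchial epithelial cultures, the assay captures IP-10 by ELISA one day (24 h) after exposure. Parallel SRB staining of total protein flags overt cytotoxicity. Fits run bidirectionally relative to DMSO.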

[10] = read-out: Monokine induced gamma interferon (MIG), CXCL9 (gene 4283); test: BSK_BE3C_MIG: BioMAP Diversity Plus: BE3C Assay for Monokine induced gamma interferon (MIG) Biomarker Activity (AID 2283035); conditions: primary human bronchial epithelial cells; actives raise or lower the signal;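 note: MIG protein measured by ELISA in BE3C cultures after 24 h of dosing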
Summary of the method: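 ELISA read-out of MIG in human lung bronchial epithelial primary cultures, 24 h post-dosing. Bidirectional curve fit vs DMSO baseline.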

[11] = read-out: Transforming growth factor beta 1 (TGFb1), TGFB1 (gene 7040); test: BSK_BE3C_TGFb1: BioMAP Diversity Plus: BE3C Assay for Transforming growth factor beta 1 (TGFb1) Biomarker Activity (AID 2283036;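 note: TGF-b1 protein level measured by ELISA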); conditions: primary human bronchial epithelial cells; actives raise or lower the signal
Summary of the method: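 In this human primary bronchial epithelial system, an ELISA quantified TGF-b1 one day after dosing. Endpoint changes in either direction were fitted relative to DMSO.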

[12] = read-out: Plasminogen activator inhibitor-1 (PAI1), SERPINE1 (gene 5054); test: BSK_BE3C_PAI1: BioMAP Diversity Plus: BE3C Assay for Plasminogen activator inhibitor-1 (PAI1) Biomarker Activity (AID 2283037); conditions: primary human bronchial epithelial cells; actives raise or lower the signal
Summary of the method: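 PAI-1 biomarker levels in treated human bronchial epithelial cells are determined by ELISA at 24 h. Both increases and decreases relative to DMSO are fitted.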

[13] = read-out: urokinase plasminogen activator (uPA), PLAU (gene 5328); test: BSK_BE3C_uPA: BioMAP Diversity Plus: BE3C Assay for urokinase plasminogen activator (uPA) Biomarker Activity (AID 2283038); conditions: primary human bronchial epithelial cells; actives raise or lower the signal;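 note: uPA protein level quantified by ELISA in cell cultures; uPA read one day after compound addition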
Summary of the method: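 Measured by ELISA: uPA from human primary bronchial epithelial cells 24 h after chemical treatment. Values derive from bidirectional curve fitting with DMSO serving as negative control. Total protein by SRB staining in parallel wells flagged overt cytotoxicity.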

[14] = read-out: Urokinase-type plasminogen activator receptor (uPAR), PLAUR (gene 5329); test: BSK_BE3C_uPAR: BioMAP Diversity Plus: BE3C Assay for Urokinase-type plasminogen activator receptor (uPAR) Biomarker Activity (AID 2283039); conditions: primary human bronchial epithelial cells; actives raise or lower the signal;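 note: uPAR protein level measured by ELISA on the cells; cells exposed to compound for one day before measurement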
Summary of the method: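 A uPAR ELISA serves as the readout, taken 24 h after treating primary human bronchial epithelial cells. Responses in either direction are fitted against DMSO, which defines baseline activity.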

[15] = read-out: Interleukin-6 (IL6), IL6 (gene 3569); test: BSK_CASM3C_IL6: BioMAP Diversity Plus: CASM3C Assay for Interleukin-6 (IL6) Biomarker Activity for (AID 2283040); conditions: primary human coronary artery smooth muscle cells; actives raise or lower the signal
[16] = read-out: Tissue plasminogen activator (tPA), PLAT (gene 5327); test: BSK_BE3C_tPA: BioMAP Diversity Plus: BE3C Assay for Tissue plasminogen activator (tPA) Biomarker Activity (AID 2283041); conditions: primary human bronchial epithelial cells; actives raise or lower the signal;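 note: tPA level quantified by ELISA one day after compound addition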
Summary of the method: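 Bidirectional curve fitting relative to DMSO defined activity, with tPA detected by ELISA in chemically treated human bronchial epithelial primary cells at 24 hours.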

[17] = read-out: Interleukin-8 (IL8), CXCL8 (gene 3576); test: BSK_CASM3C_IL8: BioMAP Diversity Plus: CASM3C Assay for Interleukin-8 (IL8) Biomarker Activity (AID 2283042); conditions: primary human coronary artery smooth muscle cells; actives raise or lower the signal;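 note: IL-8 protein level quantified by ELISA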
[18] = read-out: Human Leukocyte Antigen - DR isotype (HLADR), HLA-DRA (gene 3122); test: BSK_CASM3C_HLADR: BioMAP Diversity Plus: CASM3C Assay for Human Leukocyte Antigen - DR isotype (HLADR) Biomarker Activity (AID 2283043); conditions: primary human coronary artery smooth muscle cells; actives raise or lower the signal;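 note: cell-surface HLA-DR protein level quantified by ELISA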
[19] = read-out: Macrophage colony-stimulating factor (MCSF), CSF1 (gene 1435); test: BSK_CASM3C_MCSF: BioMAP Diversity Plus: CASM3C Assay for Macrophage colony-stimulating factor (MCSF) Biomarker Activity (AID 2283044); conditions: primary human coronary artery smooth muscle cells; actives raise or lower the signal;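 note: M-CSF protein amount quantified by ELISA after 24 h exposure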

Measured: AC50

CC1(C)[C@H](C(=O)O[C@H](C#N)c2cccc(Oc3ccccc3)c2)[C@@H]1/C=C(\Cl)C(F)(F)F
active: [7] 0.0141 µM
inactive: [1] | [2] | [3] | [4] | [5] | [6] | [7] | [8] | [9] | [10] | [11] | [12] | [13] | [14] | [15] | [16] | [17] | [18] | [19]

O=C(N[C@H]1CN2CCC1CC2)c1ccc2c(c1)OCCO2
inactive: all assays above

Cc1c([N+](=O)[O-])c(C)c([N+](=O)[O-])c(C(C)(C)C)c1[N+](=O)[O-]
active: [1] 37.4 µM
inactive: all other assays above

C[C@]12CC[C@@H](O)C[C@@H]1CC[C@@H]1[C@@H]2CC[C@]2(C)C(=O)CC[C@@H]12
inactive: all assays above

OCCN(CCO)CCO
inactive: all assays above

COc1ccccc1N
inactive: all assays above
